Bioassay records as filed in PubChem BioAssay.
Jurkat NFkB inh – inhibitors of the PMA/ionomycin-induced NF-kB reporter in Jurkat cells; PMA/ionomycin-induced NF-kB luciferase reporter, luminescence; inhibition, % at 4 µM; 0.53% of 330,000 active; in the data active = inhibition above about 50%
Beta cell apopt – blocks beta cell apoptosis; INS-1E cytokine-induced death, ATP luminescence, 48 h; percent of positive-control rescue, neutral wells zero; protection from apoptosis, % (no concentration beside the values); 0.8% of 300,000 active; AID 435005;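 active = Every replicate reaches about 75%, or at least half do and their mean reaches it too, limit read from the data; inconclusive = At least half of replicates reach the limit but their mean does not; inactive = Under half of replicates reach the limit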;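 note: 0% = cytokine-treated negative control wells and 100% = positive control rescue; higher means more ATP so stronger rescue from cytokine killing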
Gli-Sufu antag – antagonists of Gli-Sufu signaling; Sufu-KO-LIGHT fibroblasts, Gli luciferase reporter luminescence; inhibition, % at 5 µM; 0.74% of 340,000 active; AID 588413;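 active = inhibition above about 55%, limit read from the data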;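 note: 0% = DMSO-treated cells and 100% = wells with medium but no cells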
CSC inhib – blocks cancer stem cells | 1.1% of 300,000 active | inhibition, % at 7.5 µM | cancer stem cell-like cells viability, luminescence | AID 2717; in the data active = inhibition above about 75%; inconclusive = no clear call, values can overlap the other calls; tested in HMLE shEcad cells
697 NFkB inh – inhibitors of the PMA/ionomycin-induced NF-kB reporter in 697 B cells. inhibition, % at 4 µM. 0.33% of 330,000 active. 697 B-cell NF-kB luciferase reporter, 16 h; in the data active = inhibition above about 35%
Mdm2-MdmX inh – human Mdm2/MdmX binding inhibition | O15151+Q00987 | SaOS-2 split-luciferase Mdm2/MdmX complementation, luminescence | inhibition, % at 8 µM | 3% of 330,000 active | AID 485346;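 active = inhibition of at least 50% at 8 µM in the primary screen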
Mdm2 MdmX conf – human Mdm2/MdmX binding inhibition, confirmed; inhibition, % at 8 µM; shares compounds with Mdm2-MdmX inh; AID 489028; luminescent assay; 55% of 10,000 active; in the data active = inhibition above about 40%
FLuc counter – counter-screen for Mdm2/MdmX inhibitors: full-length luciferase; shares compounds with Mdm2-MdmX inh; SaOS-2 full-length luciferase counterscreen, luminescence; inhibition, % at 8 µM; 77% of 6,200 active; AID 504607;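 active = mean inhibition at 8 µM reaching about 37%, which flags the compound as non-specific, limit read from the data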;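 note: p53-null SaOS-2 cells with luciferase driven by a doxycycline-inducible promoter; compound on cells about two nights before reading with doxycycline added after day one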
Numbers without * were called inactive; u = inconclusive; x = not tested or not shown. Shown are actives, neighbours in structure and some others; about 4.5% of the full set was active somewhere.

SMILES	Jurkat NFkB inh	Beta cell apopt	Gli-Sufu antag	CSC inhib	697 NFkB inh	Mdm2-MdmX inh	Mdm2 MdmX conf	FLuc counter
CC(C)=NOCC(=O)Nn1c(COc2c(C)cccc2C)nc2ccccc2c1=O	-11	x	-1	-6	-7	-2	x	x
Cc1cc(C)cc(OC(=O)CS(=O)c2ccc(C(F)(F)F)cc2[N+](=O)[O-])c1 (stereo not given)	-13	-26	-13	39	14	50*	40*	55*
O=C(Nc1ccncc1)Nc1cccc(C(F)(F)F)c1	3	5	10	-9	-16	48	x	x
Cc1ccc(SCCC(=O)N/N=C/c2ccccc2O)cc1	2	42	-28	22	-53	52*	44*	47*
COc1ccc(C(C)=NNC(=O)c2cccc(S(=O)(=O)N3CCCC3)c2)cc1	-9	-3	1	-7	2	4	x	x
COc1ccc(C[C@H]2CN3C(=NC[C@H]3Cc3ccccc3)N2CCNC(=O)c2ccc(C)c(Br)c2)cc1	15	6	20	31	-1	95*	55*	37*
O=C1/C(=C\c2cccc(O)c2O)SC(=S)N1Cc1ccccc1	9	-2	38	86*	-202	72*	57*	34
COc1ccc(CN(C2CCCC2)S(=O)(=O)c2ccc(-n3cnnn3)cc2)cc1OC	-1	2	-9	-2	-30	10	x	x
CCOc1ccc2oc(C(=O)N3CCN(c4ccccn4)CC3)c(C)c2c1	25	2	-6	-14	3	19	x	x
O=C(/C=C/c1ccc(Cl)cc1)c1ccc([N+](=O)[O-])o1	12	115*	-18	u	-11	98*	100*	31
O=C(NCc1nc2ccccc2[nH]1)C1=C[C@H](C2CCCCC2)C[C@H](OCc2ccc(CO)cc2)O1	7	3	19	21	3	68*	44*	67*
Cc1cccc(NC(=O)C(Cc2ccccc2)c2nn[nH]n2)c1C (stereo not given)	-13	0	-2	7	1	8	x	x
CC(=O)Nc1ccc(NC(=O)c2ccc(NC(=O)c3ccccc3)cc2)cc1	-2	-1	22	-9	20	62*	17	x
CCN(Cc1ccncc1)C(=O)C(CO)c1ccccc1 (stereo not given)	-17	4	-15	-1	7	4	x	x
FC(F)(F)c1ccncc1-c1nnnn1-c1ccc(Cl)cc1	1	-7	-4	-3	13	37	x	x
c1ccc(CSc2nnnn2-c2ccc3c(c2)OCCO3)nc1	-12	2	-14	2	-11	16	x	x
O=C(COC(=O)c1ccc(F)c([N+](=O)[O-])c1)NC(=O)NCc1ccccc1	-40	-8	-2	35	-47	73*	-1	x
COc1cccc(NC(=O)C(=O)N/N=C/c2cc(C)n(-c3ccc(Cl)c(Cl)c3)c2C)c1	-27	3	-10	13	-39	55*	19	x
Cc1ccc(C(=O)C(c2ccccc2)N2Cc3ccccc3C2=N)cc1 (stereo not given)	2	17	56*	111*	-20	79*	18	x
c1ccc(Nc2nc(N3CCOCC3)nc(N3CCOCC3)n2)cc1	-26	3	9	x	18	56*	27	x
CC1(C)C2CCC1(C)C(OC(=O)c1ccccc1C(=O)O)C2 (stereo not given)	-4	-3	0	-23	-4	12	x	x
O=C1N=C(N2CCCC2)S/C1=C\C=C\c1ccccc1	-65	-6	25	2	-180	59*	64*	152*
Cc1ccccc1NC(=O)CSc1nc(Nc2ccccc2)nc(N2CCOCC2)n1	10	-2	15	0	16	20	x	x
COc1ccc(CNC(=O)CSc2nc(-c3ccccc3)cc(-c3cccs3)c2C#N)cc1	-1	19	12	1	5	63*	-4	x
CCOC(=O)C1=Nc2ccccc2C1=[N+]=[N-]	-26	107*	19	-4	-20	51*	9	x
Cc1ccc(C(=O)C2CCN(C(=S)NCC3CCCO3)CC2)cc1 (stereo not given)	1	9	15	1	-12	-3	x	x
CN(C)S(=O)(=O)c1cccc(COc2ncnc3c(Cl)cc(Cl)cc23)c1	4	0	-3	-3	-8	4	x	x
